The values that follow come from PubChem BioAssay (NCATS).

Results filed as inconclusive are left out. Calls of active or inactive are those of the source. Calls come from the whole dose curve; as a rule, active = well fitted inhibition curve with a large enough effect; inconclusive = small, poorly fitted or top-dose-only effect; inactive = flat fitted curve, though single readings scatter.
Potency is the fitted concentration of half-maximal effect.

The test system of the first assay is TAB109. Briefly: qHTS profiling for inhibitors of Plasmodium falciparum proliferation (AID 504749).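 For activity, negative = inhibition: 0% = DMSO vehicle and full inhibition = artemisinin control.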 Note: nearly all actives have a fitted effect of over 60% in size. The note with it: P. falciparum in erythrocytes, SYBR Green DNA, 72 h; series mostly up to 28.7 µM; activity, negative = inhibition: at the top concentration. Summed up: (§1)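 Readout was DNA-dye fluorescence from lysed cultures, ex 485/em 535 nm. Parasitized red cells had grown 72 h with compound; data scaled between 0.29 uM artemisinin and DMSO wells and corrected using vehicle-only plates.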
For orientation: Quantitative high-throughput screening tests each substance at several concentrations.
As to `CN(C)[C@H]1C(=O)C(C(=O)NCN2CCCC2)=C(O)[C@]2(O)C(=O)C3=C(O)c4c(O)cccc4[C@](C)(O)[C@H]3C[C@H]12`, the “activity, negative = inhibition” value was -2.47% (inactive).

As to `C[C@]12CC[C@H]3c4ccc(O)cc4CC[C@@H]3[C@H]1CC[C@@H]2OC(=O)CCC1CCCC1`, the “activity, negative = inhibition” value is -23% (inactive).

For `Cc1cn([C@H]2C[C@H](N=[N+]=[N-])[C@H](CO)O2)c(=O)[nH]c1=O`, the “activity, negative = inhibition” value was 4.24% (inactive).

For `O=C(O)[C@@H](S)[C@H](S)C(=O)O`, the Potency is 5.62 µM (active).

Regarding `CC(C)(C)NC[C@@H](O)c1ccc(O)c(CO)n1`, the “activity, negative = inhibition” value was 7.23% (inactive).

`NS(=O)(=O)c1cc2c(cc1Cl)N[C@H](Cc1ccccc1)NS2(=O)=O`: the “activity, negative = inhibition” value was 6.66% (inactive).

The test system of a further assay is TAB113. The assay is described as above. The note with it: P. falciparum in erythrocytes, SYBR Green DNA, 72 h; series mostly up to 28.7 µM; activity, negative = inhibition: at the top concentration. Summed up:
as §1
Regarding `CN(C)[C@H]1C(=O)C(C(=O)NCN2CCCC2)=C(O)[C@]2(O)C(=O)C3=C(O)c4c(O)cccc4[C@](C)(O)[C@H]3C[C@H]12`, the “activity, negative = inhibition” value was 0.852% (inactive).

`Cc1cn([C@H]2C[C@H](N=[N+]=[N-])[C@H](CO)O2)c(=O)[nH]c1=O`: the “activity, negative = inhibition” value is 13.6% (inactive).

`O=C(O)[C@@H](S)[C@H](S)C(=O)O`: the Potency was 11.2 µM (active).

Regarding `CC(C)(C)NC[C@@H](O)c1ccc(O)c(CO)n1`, the “activity, negative = inhibition” value is 4.74% (inactive).

As for `NS(=O)(=O)c1cc2c(cc1Cl)N[C@H](Cc1ccccc1)NS2(=O)=O`, the “activity, negative = inhibition” value is 1.73% (inactive).

For a further assay, the system named is TAB165. The description is as above. Particulars: P. falciparum in erythrocytes, SYBR Green DNA, 72 h; series mostly up to 28.7 µM; activity, negative = inhibition: at the top concentration. Put shortly: as §1
With `CN(C)[C@H]1C(=O)C(C(=O)NCN2CCCC2)=C(O)[C@]2(O)C(=O)C3=C(O)c4c(O)cccc4[C@](C)(O)[C@H]3C[C@H]12`, the “activity, negative = inhibition” value was -0.307% (inactive).

Turning to `Cc1cn([C@H]2C[C@H](N=[N+]=[N-])[C@H](CO)O2)c(=O)[nH]c1=O`, the “activity, negative = inhibition” value was 0.895% (inactive).

With `O=C(O)[C@@H](S)[C@H](S)C(=O)O`, the Potency is 11.2 µM (active).

On to `CC(C)(C)NC[C@@H](O)c1ccc(O)c(CO)n1`, for which the “activity, negative = inhibition” value is 5.41% (inactive).

Consider `NS(=O)(=O)c1cc2c(cc1Cl)N[C@H](Cc1ccccc1)NS2(=O)=O`, for which the “activity, negative = inhibition” value is -4.52% (inactive).

The next assay has as its system W2. Described as above. The note with it: P. falciparum in erythrocytes, SYBR Green DNA, 72 h; series mostly up to 28.7 µM; activity, negative = inhibition: at the top concentration. Put shortly:
as §1
Regarding `CN(C)[C@H]1C(=O)C(C(=O)NCN2CCCC2)=C(O)[C@]2(O)C(=O)C3=C(O)c4c(O)cccc4[C@](C)(O)[C@H]3C[C@H]12`, the “activity, negative = inhibition” value is 1.49% (inactive).

Regarding `C[C@]12CC[C@H]3c4ccc(O)cc4CC[C@@H]3[C@H]1CC[C@@H]2OC(=O)CCC1CCCC1`, the Potency is 9.53 µM (active).

On to `Cc1cn([C@H]2C[C@H](N=[N+]=[N-])[C@H](CO)O2)c(=O)[nH]c1=O`, for which the “activity, negative = inhibition” value was 10.6% (inactive).

In the case of `O=C(O)[C@@H](S)[C@H](S)C(=O)O`, the Potency is 3.38 µM (active).

For the compound `CC(C)(C)NC[C@@H](O)c1ccc(O)c(CO)n1`, the “activity, negative = inhibition” value was -4.34% (inactive).

Consider `NS(=O)(=O)c1cc2c(cc1Cl)N[C@H](Cc1ccccc1)NS2(=O)=O`, for which the “activity, negative = inhibition” value was 5.95% (inactive).
